Test results taken from PubChem BioAssay (NCI).
This is part of a sample that, as a whole, favours compounds with a hit. Of some 79,000 tested, about 15% had one in any assay. A number with no mark means an inactive call. Active and inactive are the calls of the source. Cut-off read from the data, not from the text of the source: active = growth inhibition above about 70%; inactive = the rest.

Assay: NCI Yeast Anticancer Drug Screen. Data for the CLN2oe strain (AID 163);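 note: 0% = growth of vehicle-only control cultures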
Conditions: S. cerevisiae CLN2oe strain, hits give high values
Procedure: Growth inhibition of yeast strains with defined genetic alterations is measured as a screen for potential anti-cancer activity. Selected strains with alterations in DNA damage repair or cell cycle control were exposed to compounds and growth inhibition was measured relative to vehicle treated controls. The strain used in this assay is CLN2oe

**Q.** Which growth inhibition (at 1.2 µM) does the source give for `O=C(O)C1OC1(c1cccc(Cl)c1)c1ccccc1Cl` (stereo not given) here?
**A.** 15%

**Q.** And the growth inhibition (at 3.7 µM)?
**A.** 16%

**Q.** And the growth inhibition (at 11.0 µM)?
**A.** 13%

**Q.** And the growth inhibition (at 33.0 µM)?
**A.** 39%

**Q.** What about the growth inhibition (at 100.0 µM) of the same compound?
**A.** 93% (active)

**Q.** Which results are given for `CNC(=O)OCc1c(COC(=O)NC)c(-c2ccc(-c3ccccc3)cc2)n(C)c1C`?
**A.** growth inhibition (at 1.2 µM): -29%; growth inhibition (at 3.7 µM): -2%; growth inhibition (at 11.0 µM): -20%; growth inhibition (at 33.0 µM): -5%; growth inhibition (at 100.0 µM): -9%

**Q.** For `COc1ccc2nc3cccc([N+](=O)[O-])c3c(NCCN(CCO)CCO)c2c1`, which growth inhibition (at 1.2 µM) is on record?
**A.** -5%

**Q.** And the growth inhibition (at 3.7 µM)?
**A.** -5%

**Q.** And the growth inhibition (at 11.0 µM)?
**A.** 11%

**Q.** And the growth inhibition (at 33.0 µM)?
**A.** 61%

**Q.** And the growth inhibition (at 100.0 µM)?
**A.** 91% (active)

**Q.** For `O=C(NNc1ccnc2cc(Cl)ccc12)/C(=C\c1ccccc1Cl)NC(=O)c1ccccc1`, which growth inhibition (at 1.2 µM) is on record?
**A.** 11%

**Q.** And the growth inhibition (at 3.7 µM)?
**A.** 32%

**Q.** And the growth inhibition (at 11.0 µM)?
**A.** 70% (active)

**Q.** And the growth inhibition (at 33.0 µM)?
**A.** 76% (active)

**Q.** What about the growth inhibition (at 100.0 µM) of the same compound?
**A.** 83% (active)

**Q.** Which growth inhibition (at 1.2 µM) does the source give for `c1ccc2c(c1)sc1nc3ccncc3nc12` here?
**A.** 2%

**Q.** What about the growth inhibition (at 3.7 µM) of the same compound?
**A.** 5%

**Q.** And the growth inhibition (at 11.0 µM)?
**A.** 4%

**Q.** What about the growth inhibition (at 33.0 µM) of the same compound?
**A.** 4%

**Q.** What about the growth inhibition (at 100.0 µM) of the same compound?
**A.** 7%

**Q.** Which results are given for `c1ccc(-c2ccnc3c2ccc2c(-c4ccccc4)ccnc23)cc1`?
**A.** growth inhibition (at 1.2 µM): -8%; growth inhibition (at 3.7 µM): -20%; growth inhibition (at 11.0 µM): 50%; growth inhibition (at 33.0 µM): 98% (active); growth inhibition (at 100.0 µM): 98% (active)

**Q.** What does the source list for `CCCCCCCCCCCCCCC(C(=O)[O-])[n+]1ccccc1` (stereo not given)?
**A.** growth inhibition (at 1.2 µM): 3%; growth inhibition (at 3.7 µM): 3%; growth inhibition (at 11.0 µM): 3%; growth inhibition (at 33.0 µM): -2%; growth inhibition (at 100.0 µM): 26%

**Q.** Which growth inhibition (at 1.2 µM) does the source give for `CCC/C(Cl)=N\OC(=O)Nc1ccc(Br)cc1` here?
**A.** 10%

**Q.** And the growth inhibition (at 3.7 µM)?
**A.** 15%

**Q.** What about the growth inhibition (at 11.0 µM) of the same compound?
**A.** 84% (active)

**Q.** What about the growth inhibition (at 33.0 µM) of the same compound?
**A.** 98% (active)

**Q.** What about the growth inhibition (at 100.0 µM) of the same compound?
**A.** 99% (active)
